{
  "source": "PubChem BioAssay AID743110",
  "about": "(Vanderbilt Specialized Chemistry Center, 2013)",
  "note": "Measured potencies and affinities stand elsewhere. A number with no mark means an inactive call.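 How the source made its calls: active means Blocks human M5 receptor in a calcium assay, with half-maximal inhibiting concentration under 10 µM; inactive means the rest.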",
  "data": [
    {"biological_target": "Muscarinic acetylcholine receptor M5 (Homo sapiens) (UniProt P08912)", "sequence (P08912 whole entry, looked up)": "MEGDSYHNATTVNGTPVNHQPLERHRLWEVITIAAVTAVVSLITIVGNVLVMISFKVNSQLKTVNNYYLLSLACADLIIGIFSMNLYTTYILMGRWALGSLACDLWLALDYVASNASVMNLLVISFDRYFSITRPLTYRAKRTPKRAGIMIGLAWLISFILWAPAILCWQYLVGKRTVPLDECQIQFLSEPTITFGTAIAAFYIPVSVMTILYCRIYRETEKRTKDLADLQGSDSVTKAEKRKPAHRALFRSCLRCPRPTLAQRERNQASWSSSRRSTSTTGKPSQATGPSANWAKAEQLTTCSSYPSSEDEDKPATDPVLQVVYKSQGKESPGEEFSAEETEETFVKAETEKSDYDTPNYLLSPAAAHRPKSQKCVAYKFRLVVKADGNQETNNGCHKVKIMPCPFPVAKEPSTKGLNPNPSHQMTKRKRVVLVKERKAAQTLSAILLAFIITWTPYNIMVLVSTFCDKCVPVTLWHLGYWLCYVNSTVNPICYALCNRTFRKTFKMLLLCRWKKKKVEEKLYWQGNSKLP", "assay": "M5 muscarinic receptor antagonist potency, dose response, cell-based, CHO-K1 hM5, Fluo-4 calcium flux, ACh EC80 (AID 743110)", "details": "series mostly up to 30 µM; response, % of max ACh: at the top concentration", "values": [
      {"smiles": "CC(=O)c1cccc(OCc2cc(C(=O)NC(C)c3ccccn3)no2)c1", "note": "(stereo not given)", "response, % of max ACh": 47.6},
      {"smiles": "CC(=O)c1cccc(OCc2ccc(C(=O)N(C)C(C)c3ccccn3)cc2)c1", "note": "(stereo not given)", "response, % of max ACh": 53.7},
      {"smiles": "CC(=O)c1cccc(OCc2cccc(C(=O)N(C)C(C)c3ccccn3)c2)c1", "note": "(stereo not given)", "response, % of max ACh": 38.2},
      {"smiles": "CC(=O)c1cccc(N(Cc2cc(C(=O)N(C)C(C)c3ccccn3)no2)C(=O)c2ccccc2)c1", "note": "(stereo not given)", "response, % of max ACh": 73},
      {"smiles": "CC(c1ccccn1)N(C)C(=O)c1cc(COc2cccc(Br)c2)on1", "note": "(stereo not given)", "response, % of max ACh": 49.8}
    ]}
  ]
}
